Reference: PubChem BioAssay

Assays:
[1] = system: Human papillomavirus type 1a protein E7 (residues 44-93); test: HPV1a E7 fragment binders on microarrays, primary screen, biochemical, small-molecule microarray, residues 44-93, 635 nm fluorescence (AID 1108); conditions: small-molecule microarray binding, fluorescence 635 nm; higher = more signal;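 also: E7 fragment applied at 1 µg/mL in TBST for 1 h at 4 C; score combines spot fluorescence with its signal to noise ratio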
[2] = modulators of HCV replicon luciferase signal, primary screen, HCV replication inhibitor project, Huh7 cells, luciferase reporter (AID 1109); conditions: 48 h, higher = more signal;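 also: huh7 hepatoma cells harbouring a luciferase neomycin HCV replicon reporter; luciferase luminescence as measure of HCV replicon replication; test concentration not given here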
[3] = target: Left-right determination factor 2 (Homo sapiens) (UniProt O00292); test: LEFTY2 binders on small-molecule microarrays, primary screen, biochemical, small-molecule microarray, 635 nm fluorescence scan (AID 1110); conditions: LEFTY2 binding, higher = more signal
Chain of Left-right determination factor 2 (Homo sapiens) (O00292 whole entry, looked up): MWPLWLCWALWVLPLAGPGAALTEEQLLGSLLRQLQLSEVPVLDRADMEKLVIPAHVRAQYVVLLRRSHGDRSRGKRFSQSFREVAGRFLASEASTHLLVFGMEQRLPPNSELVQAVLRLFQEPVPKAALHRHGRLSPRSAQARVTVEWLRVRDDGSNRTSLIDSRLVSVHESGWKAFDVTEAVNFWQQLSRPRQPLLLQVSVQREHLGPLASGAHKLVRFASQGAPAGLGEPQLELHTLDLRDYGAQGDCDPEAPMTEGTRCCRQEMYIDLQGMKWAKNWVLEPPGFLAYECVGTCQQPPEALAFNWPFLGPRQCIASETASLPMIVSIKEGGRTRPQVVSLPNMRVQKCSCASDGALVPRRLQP

[4] = target: Calmodulin-1 (Homo sapiens) (UniProt P0DP23); test: CALM1 binders on microarrays, EGTA buffer, profiling panel, biochemical, small-molecule microarray, Cy5-labelled CALM1 (AID 1111); conditions: Cy5-CALM1 binding fluorescence, higher = more signal;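 also: labelled calmodulin applied in Tris saline Tween buffer holding calcium plus EGTA and DTT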
[5] = target: Calmodulin-1 (Homo sapiens) (UniProt P0DP23); test: calcium-bound CALM1 binders on microarrays, profiling panel, artefact control for SMM control-protein annotation, biochemical, small-molecule microarray, Cy5-labelled CALM1, plus calcium (AID 1112); conditions: Cy5-CALM1 binding fluorescence, higher = more signal;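 also: score merges spot fluorescence with signal to noise from triplicate slides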
[6] = small-molecule microarray binders of probe aWnt5a, primary screen, biochemical, biotinylated probe, 635/667 nm fluorescence (AID 1113); conditions: higher = more signal;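 also: score merges 667 nm fluorescence intensity with signal-to-noise per printed feature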
[7] = small-molecule microarray binders of probe aShh, primary screen, biochemical, biotinylated probe, 635/667 nm fluorescence (AID 1114); conditions: higher = more signal;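 also: probe is biotin-labelled aShh protein from a stem cell growth factor screen; measures binding of labelled protein to compounds printed on the slide; score merges feature fluorescence at 667 nm with signal-to-noise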
[8] = small-molecule microarray binders of probe aNog, primary screen, biochemical, biotinylated probe, 635/667 nm fluorescence (AID 1115); conditions: higher = more signal;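 also: probe is biotinylated aNog protein used at 0.15 µg/mL for 1 h at 4 C; z-score combines 667 nm fluorescence of each spot with its signal to noise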
[9] = target: Torsin-1A-interacting protein 1 (Homo sapiens) (UniProt Q5JTV8); test: LAP1 binders from COS7 cell lysate, primary screen, small-molecule microarray, 635/667 nm fluorescence (AID 1116); conditions: COS7-hLAP1 lysate binding, 635 nm fluorescence, higher = more signal
Chain of Torsin-1A-interacting protein 1 (Homo sapiens) (Q5JTV8 whole entry, looked up): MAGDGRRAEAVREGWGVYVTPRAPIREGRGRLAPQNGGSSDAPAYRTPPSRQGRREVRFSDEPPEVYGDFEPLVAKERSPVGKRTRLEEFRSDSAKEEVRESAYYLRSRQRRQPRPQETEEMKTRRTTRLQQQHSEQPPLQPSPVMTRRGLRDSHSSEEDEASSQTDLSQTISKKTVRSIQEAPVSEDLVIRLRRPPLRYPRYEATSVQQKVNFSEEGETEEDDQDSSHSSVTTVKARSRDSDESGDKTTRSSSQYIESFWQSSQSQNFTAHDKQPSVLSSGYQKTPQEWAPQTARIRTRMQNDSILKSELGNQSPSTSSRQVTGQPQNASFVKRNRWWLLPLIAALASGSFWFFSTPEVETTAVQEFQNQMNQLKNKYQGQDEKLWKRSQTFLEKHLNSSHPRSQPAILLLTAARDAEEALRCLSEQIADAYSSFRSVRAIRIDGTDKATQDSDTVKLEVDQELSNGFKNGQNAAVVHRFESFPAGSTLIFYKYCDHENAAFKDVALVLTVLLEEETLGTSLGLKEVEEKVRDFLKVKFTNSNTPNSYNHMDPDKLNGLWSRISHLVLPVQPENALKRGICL

[10] = target: Alpha-bungarotoxin (Bungarus multicinctus) (UniProt P60615); test: alpha-bungarotoxin binders on microarray, profiling panel, artefact control for SMM control protein annotation, biochemical, small-molecule microarray, Alexa647 label, 635/667 nm fluorescence (AID 1117); conditions: alpha-BTX-A647 binding fluorescence, higher = more signal
Chain of Alpha-bungarotoxin (Bungarus multicinctus) (P60615 whole entry, looked up): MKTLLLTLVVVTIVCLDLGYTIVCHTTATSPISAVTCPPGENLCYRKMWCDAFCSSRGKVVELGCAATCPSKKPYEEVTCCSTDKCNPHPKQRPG

Structure (SMILES)	composite z-score [1]	z-score [2]	composite z-score [3]	composite z-score [4]	composite z-score [5]	composite z-score [6]	composite z-score [7]	composite z-score [8]	composite z-score [9]	composite z-score [10]
NC(=O)[C@@H]1[C@H]2C(=O)O[C@H](c3ccccc3)[C@H](c3ccccc3)N2[C@H](c2ccc(O)cc2)[C@@]12C(=O)Nc1ccc(C#CC3=CCCCC3)cc12	1.42	-3.23	-0.585	0.573	0.199	0.065	1.78	1.01	0.453	0.334
CC(C)CN1C(=O)[C@@]2(c3ccc([N+](=O)[O-])cc3)CC(=O)N(C3CCCCC3)[C@@H]2c2ccc(CO)cc21	-1.25	-0.707	-1.69	-0.311	-0.0449	-0.208	-0.33	-0.181	-0.803	0.547
COCCOC(=O)N1C(=O)[C@@]2(c3ccccc31)[C@H](c1ccc(OCCO)cc1)N1[C@H](c3ccccc3)[C@H](c3ccccc3)OC(=O)[C@H]1[C@@H]2C(=O)N1CCc2cc(OC)c(OC)cc2C1	1.16	-2.15	1.03	1.2	0.0721	-0.001	0.0141	0.603	0.977	2.23
C=CC[C@@]1(C(=O)N2CCCCC2)N=C(c2ccc(OCCCO)cc2)O[C@@H]1c1ccccc1CN=[N+]=[N-]	1.48	-2.39	0.0868	1.75	0.797	0.104	0.57	1.18	1.76	2.05
CN1C(=O)C2C=CC(C(O)c3ccc(F)cc3)N(N(c3ccccc3)c3ccccc3)C2C1=O (stereo not given)	1.11	-0.0952	-0.698	0.49	-0.235	-0.0236	-0.152	-0.55	0.154	0.633
O=C(NCc1ccccc1)[C@@H]1c2ccccc2C(=O)N(C2Cc3ccccc3C2)[C@H]1c1ccc(CO)cc1	-0.146	-0.51	-0.322	0.158	0.229	-0.101	0.194	1.13	0.628	1.22
COc1ccc(C(=O)Nc2cccc(CN3C(=O)[C@]4(O[C@H](CCn5cc(CCO)nn5)[C@@H]([Si](C)(C)c5ccc(OC)cc5)[C@@H]4C)c4ccccc43)c2)cc1	1.31	-5.09	0.785	0.628	-0.0319	-0.0685	-0.0769	0.0471	0.456	0.547
COCCOC(=O)N1C(=O)[C@@]2(c3cc(C#CC4(O)CCCCCC4)ccc31)[C@H](C(=O)Nc1nc3ccccc3s1)[C@H]1C(=O)O[C@H](c3ccccc3)[C@H](c3ccccc3)N1[C@@H]2c1ccc(OCCO)cc1	1.31	-2.33	0.726	0.693	-0.271	-0.169	0.138	0.0824	-0.105	1.21
CCCCN1CC=CC23O[C@@H]4/C=C\CCCOC(=O)C4[C@H]2C(=O)N(CCCO)[C@@H]3C1=O (stereo not given in full)	0.498	-0.381	-1.08	-0.692	-0.298	-0.124	-0.0211	0.13	2.1	-0.803
C=CCC(OC(C)=O)[C@@H]1[C@@H](N(Cc2ccc(-c3cccc(C(F)(F)F)c3)o2)C(=O)c2cccc3ccccc23)c2cc(OCCCO)ccc2N1C(=O)Cc1ccc2ccccc2c1 (stereo not given in full)	-0.168	0.395	-0.648	0.0134	0.242	-0.0597	0.123	-0.398	0.0212	0.794
COc1ccc([Si](C)(C)[C@@H]2[C@@H](CCO)O[C@]3(C(=O)N(Cc4cccc(N5CCOC5=O)c4)c4ccccc43)[C@H]2C)cc1	0.542	-4.17	0.133	1.37	0.924	-0.0704	0.0756	0.36	0.412	1.32
CCCCC(=C=CC[C@@H](O)c1cccc(OCCO)c1)C[C@@H](O)c1ccccn1	1.35	-0.617	0.229	1.16	-0.946	-0.0735	-0.0553	0.144	1.25	1.16
O=C1O[C@@H](c2ccccc2)[C@@H](c2ccccc2)N2[C@@H](c3ccc(OCCO)cc3)[C@]3(C(=O)Nc4ccc(C#CCCO)cc43)[C@@H](C(=O)NC[C@H](O)c3ccccc3)[C@H]12	1.4	-1.25	0.25	0.604	0.174	0.119	0.493	-0.398	1.09	1.24
COc1cc(OC)c(C(O)C2C=CC3C(=O)NC(=O)C3N2Nc2ccccn2)cc1Br (stereo not given)	0.19	0.742	0.586	0.0037	-0.107	-0.0684	-0.0769	-0.461	1.17	0.484
[N-]=[N+]=Nc1ccccc1[C@H]1OC(c2ccc(OCCCO)cc2)=N[C@@]1(Cc1ccccc1)C(=O)N1CCOCC1	1.1	-2.37	0.103	2.25	0.937	-0.0748	0.886	0.88	1.32	1.73
COc1ccc(NN2C(C(O)c3ccc(N(C)C)cc3)C=CC3C(=O)N(C4CCCCC4)C(=O)C32)cc1 (stereo not given)	1.42	-0.581	-0.146	1.21	0.651	0.351	-0.0248	0.42	1.22	1.72
[N-]=[N+]=NCc1ccccc1[C@@H]1OC(c2ccc(OCCCO)cc2)=N[C@]1(CCS(=O)(=O)c1ccccc1)C(=O)N1CCOCC1	1.41	-1.82	-0.141	1.72	0.443	0.0357	0.0381	0.113	2	2.04
